An excerpt weighted towards active compounds, which were near 11% of everything screened.
NPSR antagonist: antagonists of human neuropeptide S receptor cAMP signaling | Q6W5P4 | Potency, µM (series often up to 38.3 µM), actives largely listed as inhibitors | CHO-NPSR cells, cAMP TR-FRET, antagonist mode | AID 1461 | 220,000 tested, 1% active; note: nearly all actives have a fitted effect of over 50% in size
HPGD inh: HPGD (human) dehydrogenase inhibition. 150,000 tested, 4.3% active. P15428. Potency, µM, hits mostly inhibitors. purified HPGD, NADH fluorescence kinetic, PGE2 substrate; active = well fitted inhibition curve with a large enough effect, not every such curve was filed as active; inconclusive = small, poorly fitted or top-dose-only effect, or another doubt; inactive = no such curve, though single readings can be large or run the other way
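NADH formation kinetics: reaction with 30 uM PGE2 and 1 mM NAD+ (final), 20 nM enzyme, Tris-HCl pH 8 with Tween 20, after 15 min compound preincubation at room temperature. Fluorescence change, last versus first of five reads.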
ALDH1A1 block: inhibitors of human aldehyde dehydrogenase 1A1 | P00352 | Purified ALDH1A1, NADH fluorescence, propionaldehyde substrate | Potency, µM (series often up to 75.3 µM), most hits filed as inhibitors | 220,000 tested, 7.3% active; active = well fitted inhibition curve with a large enough effect, not every such curve was filed as active; inconclusive = small, poorly fitted or top-dose-only effect, or another doubt; inactive = no such curve, though single readings can be large or run the other way
Target sequence (P00352 whole entry, looked up): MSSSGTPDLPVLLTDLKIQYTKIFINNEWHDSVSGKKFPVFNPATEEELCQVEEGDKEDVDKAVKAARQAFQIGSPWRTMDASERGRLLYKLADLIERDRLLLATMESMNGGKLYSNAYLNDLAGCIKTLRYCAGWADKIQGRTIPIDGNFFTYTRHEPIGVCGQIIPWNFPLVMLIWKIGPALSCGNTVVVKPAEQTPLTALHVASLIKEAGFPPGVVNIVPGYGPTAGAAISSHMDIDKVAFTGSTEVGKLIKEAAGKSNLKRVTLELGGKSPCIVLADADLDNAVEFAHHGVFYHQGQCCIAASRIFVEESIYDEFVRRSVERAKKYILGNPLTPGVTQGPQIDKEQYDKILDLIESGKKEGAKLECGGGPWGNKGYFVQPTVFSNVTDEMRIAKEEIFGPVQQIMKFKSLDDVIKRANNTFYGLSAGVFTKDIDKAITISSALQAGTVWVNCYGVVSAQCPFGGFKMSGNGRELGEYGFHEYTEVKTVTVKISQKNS
IMPase Li cell: membrane-permeable IMPase blocker, potentiated with lithium. CHO-M1 cells, IP1 TR-FRET (IP-One), carbachol + lithium. 210,000 tested, 0.35% active. Potency, µM (titrated, usually from 59.4 µM), hits mostly inhibitors;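 note: IP1 builds up when IMPase is blocked and the TR-FRET signal falls; nearly all actives have a fitted effect of over 50% in size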
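CHO cells stably expressing M1 receptor (2000/well, cultured 16–30 h) treated 30 min at 37C with compound plus low lithium. Cytosolic IP1 by TR-FRET (665/620 ratio and 620 channel) after 10 min lysis; AC50 by Hill fit.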
IMPase cell inh: IMPase inhibition in cells; CHO-M1 cells, IP1 accumulation, HTRF TR-FRET ratio; inhibition (IP1 accumulation), % at 46.1 µM; 120,000 tested, under 10 active; active = well fitted curve in the direction sought with a large enough effect in the signal ratio, not every such curve was filed as active; inconclusive = small, poorly fitted or top-dose-only effect, or a change in a side signal; inactive = no such curve, though single readings can be large or run the other way; the % refers to the signal ratio;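 note: cells stimulated with carbachol in lithium chloride buffer; higher means more IMPase inhibition seen as more IP1 and lower FRET ratio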
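Elevated IP1 in lysates lowers TR-FRET signal (665/620 ratio and 620 channel reported). Cells were CHO-M1, given carbachol (50 uM as added) plus 50mM LiCl, pH 7.4, 30 min, 37C; compounds titrated up to 46 uM; AC50 by Hill equation.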
PNC inhibitor: perinucleolar compartment assembly inhibition; 140,000 tested, 3.1% active; AID 2417; activity change (PNC), negative = inhibition, % at 10 µM; PC3M PTB-GFP, PNC prevalence imaging, 16 h; active compounds read low;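 active = readout at or below -70, meaning at least 70% loss of cells showing the perinucleolar compartment, a nuclear body marking cancer cells; inconclusive = readout between -30 and a set limit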
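PC3M cells stably expressing PTB-GFP, 750–1000 cells/well, treated 16 h at 37 °C with compound (23 nl of library stock), in duplicate. After paraformaldehyde fixation and Hoechst stain, imaged at 20x; PNC prevalence scored by image analysis.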
A number is an active result; [ ] = another dose, or the depositor's remark. Unless noted, calls come from the whole dose curve; as a rule, active = well fitted curve in the direction sought with a large enough effect; inconclusive = small, poorly fitted or top-dose-only effect, or another doubt; inactive = no such curve, though single readings can be large; an effect the other way counts as inactive or inconclusive.

Screening O=C1c2ccccc2C(O)(Cc2ccccc2)N1CCCN1CCOCC1 (configuration not stated) returned NPSR antagonist inactive, HPGD inh inactive, ALDH1A1 block inactive, IMPase Li cell inactive, IMPase cell inh inactive and PNC inhibitor inactive.
For Cc1ccc(C(=O)CSc2n[nH]c(C)n2)cc1 the results were NPSR antagonist inactive, HPGD inh inconclusive, ALDH1A1 block inconclusive, IMPase Li cell inactive, IMPase cell inh inactive and PNC inhibitor inactive.
Screening C/C(CC(=O)N(C(C)C)C(C)C)=N\NC(=O)COc1ccc(Cl)cc1Cl returned NPSR antagonist inactive, ALDH1A1 block inconclusive and IMPase Li cell inactive.
`Fc1cccc(NC(=S)NCc2ccccn2)c1` gave NPSR antagonist inactive, HPGD inh inconclusive, ALDH1A1 block inconclusive, IMPase Li cell inactive and PNC inhibitor -91.0.
Screening COc1ccc(-c2nc3c(c4c2C[C@H](c2ccccc2)OC4)CN(C(=O)NCc2ccco2)CC3)c(C)c1 returned HPGD inh inactive, ALDH1A1 block 1.78µM and IMPase Li cell inactive.
For N#Cc1cc2c(nc1S(=O)(=O)Cc1ccccc1)CCCC2 the results were NPSR antagonist inactive, ALDH1A1 block inconclusive and IMPase Li cell inactive.
`CC(C)C(C(=O)NCC1CCCO1)N(Cc1ccco1)C(=O)CNS(=O)(=O)c1ccc(F)cc1` (configuration not stated) gave NPSR antagonist inactive, HPGD inh inactive, ALDH1A1 block inactive, IMPase Li cell inactive, IMPase cell inh inactive and PNC inhibitor inactive.
Screening Cc1ccc(C(=O)NC(=S)Nc2ccccc2C(F)(F)F)cc1C returned NPSR antagonist inconclusive, HPGD inh inactive, ALDH1A1 block 4.5µM, IMPase Li cell inactive, IMPase cell inh inactive and PNC inhibitor inactive.
`CCCOc1ccc(NCC(=O)Nc2ccc(C)cc2C)cc1` gave NPSR antagonist inactive, HPGD inh inactive, ALDH1A1 block 2.24µM, IMPase Li cell inactive, IMPase cell inh inconclusive and PNC inhibitor inactive.
For CCOC(=O)COc1ccc(S(=O)(=O)NCCC2=CCCCC2)cc1 the results were NPSR antagonist inactive, HPGD inh inactive, ALDH1A1 block 32µM, IMPase Li cell inactive, IMPase cell inh inactive and PNC inhibitor inconclusive.
For O=C(Nc1nccs1)c1sc2ccccc2c1Cl the results were NPSR antagonist inactive, HPGD inh 13µM, ALDH1A1 block inactive, IMPase Li cell inactive, IMPase cell inh inactive and PNC inhibitor inactive.
For COCCNC(=O)Cn1cc(C(=S)N2CCOCC2)c2ccccc21 the results were NPSR antagonist inactive, ALDH1A1 block 32µM and IMPase Li cell inactive.
Screening CCC(C)N(C)Cc1cccc(C2(O)CCN(S(=O)(=O)c3ccc(F)cc3)CC2)c1 (configuration not stated) returned NPSR antagonist inactive, HPGD inh inactive, ALDH1A1 block inactive, IMPase Li cell inactive, IMPase cell inh inactive and PNC inhibitor inactive.
`Oc1ccc(Br)cc1CN1CCCCCCC1` gave NPSR antagonist inactive, HPGD inh inactive, ALDH1A1 block inactive, IMPase Li cell inactive, IMPase cell inh inactive and PNC inhibitor inactive.
CCc1ccc(OCC(=O)NCc2ccco2)c(Br)c1 was read as NPSR antagonist inactive, HPGD inh 35µM, ALDH1A1 block inconclusive, IMPase Li cell inactive, IMPase cell inh inactive and PNC inhibitor inactive.
Screening O=C(CCS(=O)(=O)c1cccc2nsnc12)NC1CCCCC1 returned NPSR antagonist inactive, HPGD inh 28µM, ALDH1A1 block inconclusive, IMPase Li cell inactive, IMPase cell inh inactive and PNC inhibitor inactive.
c1ccc2c(-c3[nH]ncc3CNCCCn3ncc4ccccc43)cccc2c1 was read as NPSR antagonist inactive, ALDH1A1 block inconclusive and IMPase Li cell inactive.
`O=C(CN(C(=O)CNC(=O)c1ccco1)c1ccc2c(c1)OCO2)NC1CCCCC1` gave NPSR antagonist inactive[7.67 µM], HPGD inh inactive, ALDH1A1 block inconclusive, IMPase Li cell inactive, IMPase cell inh inactive and PNC inhibitor inactive.
Cc1cc2nc(CCN(Cc3cccnc3)C(=S)Nc3ccccc3)[nH]c2cc1C was read as NPSR antagonist inactive, HPGD inh inactive, ALDH1A1 block inconclusive, IMPase Li cell inconclusive, IMPase cell inh inactive[1.84 µM] and PNC inhibitor -86.
For CCCc1nnc(SCc2ccc(OC)cc2)n1N the results were NPSR antagonist inactive, HPGD inh 17.8µM, ALDH1A1 block inactive, IMPase Li cell inactive, IMPase cell inh inactive and PNC inhibitor inactive.
For Cc1cc(N2CCN(C)CC2)nc2ccc(NC(=S)N3CCN(c4ccccn4)CC3)cc12 the results were NPSR antagonist inactive, ALDH1A1 block 12.6µM and IMPase Li cell inactive.
Screening O=C(O)c1[nH]c2ccccc2c1CC(=O)N1CCOCC1 returned NPSR antagonist inactive, HPGD inh inactive, ALDH1A1 block inactive, IMPase Li cell inactive, IMPase cell inh inactive and PNC inhibitor inconclusive.
Screening Cc1ccc(C)c(C(=O)CSc2n[nH]c(C)n2)c1 returned NPSR antagonist inactive, ALDH1A1 block inconclusive, IMPase cell inh inactive and PNC inhibitor inactive.
`CCCCN(C)C(=O)c1nc2ccccn2c1CN1CCN(C/C=C/c2ccccc2)CC1` gave NPSR antagonist inactive, ALDH1A1 block inactive and IMPase Li cell inactive.
For COc1ccc(C(=O)NNC(=O)c2ccccc2[N+](=O)[O-])cc1[N+](=O)[O-] the results were NPSR antagonist inactive, ALDH1A1 block 13µM and IMPase Li cell inactive.
CC1CC(C)CN(c2cc(N(C)CCO)c([N+](=O)[O-])c3nonc23)C1 (configuration not stated) was read as NPSR antagonist inactive, ALDH1A1 block 11µM and IMPase Li cell inactive.
Oc1cc(CN2COc3ccccc32)c(O)cc1CNC1CCCCC1 was read as HPGD inh 1.58µM, ALDH1A1 block inactive[13.5 µM] and IMPase Li cell inactive.
For COc1ccc2ncc(S(=O)(=O)c3ccccc3)c(N3CCC4(CC3)OCCO4)c2c1 the results were NPSR antagonist inactive, HPGD inh inactive, ALDH1A1 block 7.94µM, IMPase Li cell inactive, IMPase cell inh inactive and PNC inhibitor inactive.
`CCOC(=O)c1ccc(NC(=O)CSCCC(=O)O)cc1` gave NPSR antagonist inactive, ALDH1A1 block 32µM and IMPase Li cell inactive.
Screening Cc1ccc(NC(=O)c2cc(-c3ccccc3)nn2-c2ccccc2)c(Br)c1 returned NPSR antagonist inactive, HPGD inh inconclusive, ALDH1A1 block inconclusive, IMPase Li cell inactive and PNC inhibitor inconclusive.
`COCCCNC(=S)N1CCC(NC(=O)c2ccco2)CC1` gave NPSR antagonist inactive, ALDH1A1 block inactive and IMPase Li cell inactive.

Compound activity (PubChem BioAssay)
